APEX1 inh – qHTS Assay for Inhibitors of the Human Apurinic/apyrimidinic Endonuclease 1 (APE1); recombinant APE1, TAMRA/BHQ-2 abasic DNA cleavage fluorescence; Potency, µM (series often up to 65.8 µM), for the others: at the highest dose activity change, negative = inhibition, most hits filed as inhibitors; hit rate 0.35% among 350,000; AID 2517, 2012;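 note: plate controls were vehicle for no effect and reference inhibitor for full effect; nearly all actives have a fitted effect of over 55% in size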
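Readout is kinetic fluorescence (ex 525, em 598 nm) from cleavage of 50 nM TAMRA/BHQ-2 THF abasic duplex by 0.75 nM APE1, compound added 15 min beforehand at RT.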
KAT2A inh – qHTS Assay for Inhibitors of GCN5L2; Histone acetyltransferase KAT2A (Homo sapiens), Q92830; GCN5L2 HAT assay, ThioGlo1 CoA-SH fluorescence; Potency, µM (highest dose often 58.9 µM), for inactives: top-dose activity change, negative = inhibition, most hits filed as inhibitors; hit rate 0.21% among 390,000; AID 504327, 2011
Target sequence (Q92830 whole entry, looked up): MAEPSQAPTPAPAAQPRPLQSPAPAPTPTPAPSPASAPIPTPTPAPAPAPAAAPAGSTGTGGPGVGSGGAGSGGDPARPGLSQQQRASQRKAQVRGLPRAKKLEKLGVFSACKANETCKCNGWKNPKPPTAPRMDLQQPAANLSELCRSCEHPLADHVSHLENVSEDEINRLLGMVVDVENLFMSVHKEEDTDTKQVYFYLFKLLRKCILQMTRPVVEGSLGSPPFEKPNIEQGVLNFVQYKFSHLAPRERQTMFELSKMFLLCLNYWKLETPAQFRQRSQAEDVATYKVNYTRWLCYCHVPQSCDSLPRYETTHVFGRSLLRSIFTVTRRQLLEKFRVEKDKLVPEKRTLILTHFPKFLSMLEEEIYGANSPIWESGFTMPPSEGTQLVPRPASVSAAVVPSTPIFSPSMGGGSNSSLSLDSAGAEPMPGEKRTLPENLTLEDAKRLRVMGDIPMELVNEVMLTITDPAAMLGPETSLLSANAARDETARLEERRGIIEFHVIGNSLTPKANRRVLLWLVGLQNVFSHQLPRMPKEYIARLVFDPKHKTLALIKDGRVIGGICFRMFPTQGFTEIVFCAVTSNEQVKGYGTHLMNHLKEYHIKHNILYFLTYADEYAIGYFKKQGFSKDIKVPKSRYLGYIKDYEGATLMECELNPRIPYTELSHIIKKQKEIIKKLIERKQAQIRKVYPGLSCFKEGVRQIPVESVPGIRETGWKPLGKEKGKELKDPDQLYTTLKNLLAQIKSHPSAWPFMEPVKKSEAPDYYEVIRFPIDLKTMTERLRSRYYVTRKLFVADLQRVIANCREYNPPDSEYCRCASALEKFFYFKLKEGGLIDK
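Free CoA generated was detected with ThioGlo1 (50uM) fluorescence at Ex340nm/Em540nm, read immediately and after 20 min at room temperature. Enzyme, 20 nM in HEPES pH 7.5 buffer, saw compounds 15 min before adding 75uM H3(1-25) peptide and 70uM acetyl-CoA.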
TDP1 block – qHTS Assay for Inhibitors of Tyrosyl-DNA Phosphodiesterase (TDP1); recombinant TDP1, AlphaScreen DNA substrate cleavage; Potency, µM (top dose mostly 130 µM), for inactives: top-dose activity change, negative = inhibition, hits mostly inhibitors; hit rate 0.28% among 350,000; AID 485290, 2010; note: nearly all actives have a fitted effect of over 40% in size
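AlphaScreen read-out: signal falls as enzyme removes the 3' tyrosine-FITC from a 5'-biotinylated DNA oligo (15 nM, 5 min, RT). Enzyme was E. coli-made recombinant Tdp1 at 1 nM, exposed to compound for 15 min beforehand; beads 10 ug/ml, 10 min.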
BLM helicase inh – qHTS Assay for Inhibitors of Bloom's syndrome helicase (BLM) | RecQ-like DNA helicase BLM (Homo sapiens), P54132 | recombinant BLM DNA unwinding, fluorescence dequenching | Potency, µM (titrated, usually from 56.1 µM), without a hit: top-dose activity change, negative = inhibition, hits mostly inhibitors | hit rate 0.2% among 350,000 | AID 2528, 2010;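 note: plate controls were vehicle for no effect and no enzyme for full effect; nearly all actives have a fitted effect of over 35% in size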
RECQ1 helicase – qHTS Assay for Inhibitors of RecQ-Like Dna Helicase 1 (RECQ1); AID 2549, 2010; Potency, µM (titrated, usually from 57.3 µM), for inactives: at the top dose activity, negative = inhibition, usual class: inhibitors; ATP-dependent DNA helicase Q1 (Homo sapiens), P46063; hit rate 0.54% among 240,000; RECQ1 DNA unwinding, red fluorescence kinetic read;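 note: plate controls were vehicle for no effect and no enzyme for full effect; nearly all actives have a fitted effect of over 30% in size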
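RECQ1T1 50 nM; forked duplex (20 bp + 30-nt ss tails) 200 nM, ATP 2 mM final; pH 8.0, 2 mM MgCl2, 2.5 ug/ml poly(dI-dC); 15 min compound preincubation; discontinuous kinetic read over 2 h at RT.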
An asterisk follows results filed as active; i = inactive; ? = inconclusive; · = not tested or not shown; [ ] = dose if it differs, or a comment. Hits are enriched below; roughly 0.87% of the tested compounds scored in any of these assays. Calls come from the whole dose curve; as a rule, active = well fitted curve in the direction sought with a large enough effect; inconclusive = small, poorly fitted or top-dose-only effect, or another doubt; inactive = no such curve, though single readings can be large; an effect the other way counts as inactive or inconclusive. Unless noted, % is set by controls: 0 for no effect and ±100 for the full control effect; potency is the fitted concentration of half-maximal effect.

SMILES	APEX1 inh	KAT2A inh	TDP1 block	BLM helicase inh	RECQ1 helicase
O=C(CSc1nccc(=O)[nH]1)NC1CCCc2ccccc21 (configuration not stated)	3%	1%	1%	-5%	-1%
O=S1(=O)N=C(Oc2ccccc2F)c2ccccc21	·	·	3%	·	·
Cc1cc2ccccc2n1CCNC(=O)c1cc(C(F)(F)F)cc(C(F)(F)F)c1	·	27%	8%	-2%	·
C#CCCCO/N=C1/C[C@@H](O)[C@@H](O)[C@@H]2[C@@H]3C(=O)N([C@@H](C)c4ccccc4)C(=O)[C@H]3CC[C@@H]12	?	·	5%[21 µM]	-5%[12.4 µM]	-1%[11.5 µM]
S=C(Nc1ccc(Cl)cc1)Nc1cccc2cnccc12	6%	-4%	0%	-17%	-7%
CC(=O)c1sc2nc(CSc3nnnn3-c3ccccc3)[nH]c(=O)c2c1C	3%	?	8%	16µM*	i
CCCCCCCCCCCCCCSCC(=O)O	-8%	10µM*	8%	·	-8%
N=C1/C(=C/c2ccco2)C(=O)N=C2SC(CC(=O)N3CCCC3)=NN12	-27%	-28%	20µM*	-27%	·
CCN(c1ccccc1)S(=O)(=O)c1ccc2[nH]cc(C(=O)N3CCOCC3)c(=O)c2c1	?	-15%	50µM*	-4%	-2%
COc1cccc(Nc2ncc3nc(CCc4ccccc4)c(=O)n(C4CC4)c3n2)c1	0%	25µM*	·	-2%	-3%
CC(c1ccco1)N(C)c1ncnc2ccc(-c3ccc4c(c3)OCO4)cc12 (configuration not stated)	·	·	1%	·	·
CC(C)(C)n1ncc2c(=O)n(Cc3ccccc3F)cnc21	-8%	·	·	·	·
CC1=C[C@@H](O)CC(C)(C)[C@@H]1/C=C/C(C)=C/C=C/C(C)=C/C=C/C=C(C)/C=C/C=C(C)/C=C/C1=C(C)C[C@H](O)CC1(C)C	·	-5%	·	-6%	·
O=C(O)c1ccccc1NS(=O)(=O)c1cccc(-n2sc3ccccc3c2=O)c1	-7%	0.45µM*	?	1%	·
Cn1nnc(NC(=O)c2ccc3ccccc3c2)n1	-6%	-2%	3%	-13%	-5%
COc1ccc(CNc2nc(-c3ccc(N(C)C)cc3)nc3ccccc23)c(OC)c1	-3%	-28%	·	28µM*	-16%
c1coc(CNc2nc(-c3cccs3)nc3ccccc23)c1	·	·	1%	·	·
COc1ccc(CNc2ncncc2-c2ccoc2)c(OC)c1	-3%	-10%	·	2%	12%
CCOCC(=O)Nc1ccc(-c2cn3cccnc3n2)cc1	-19%	35µM*	0%	-3%	7%
CCOc1nc2cccc(C(=O)OC(C)OC(=O)OC3CCCCC3)c2n1Cc1ccc(-c2ccccc2-c2nn[nH]n2)cc1 (configuration not stated)	6%	20µM*	-5%	-18%	?
O=C(N/N=C\c1ccc(-c2ccccc2[N+](=O)[O-])o1)C1COc2cc3ccccc3cc2O1 (configuration not stated)	-9%	22µM*	2%	-9%	-4%
O=C1C=CC(=O)c2c(O)c(Cl)c(Cl)c(O)c21	-7%	20µM*	-3%	?	-7%
O=C(Nc1ccccc1)Nc1nc(Nc2cc(F)cc(F)c2)nc(NC2CCCC2)n1	·	·	1%	·	·
COc1cccc(SCc2noc(C(=O)NC(C)C)c2C(=O)O)c1	1%	-15%	4%	0%	-1%
CC(=O)c1nn(-c2cccc(Br)c2)cc1C(=O)c1ccc(Cl)cc1	18%	-8%	1%	5%	-1%
SMILES	APEX1 inh	KAT2A inh	TDP1 block	BLM helicase inh	RECQ1 helicase
CC(=O)Oc1cc(C(=O)OCC(=O)N2CCc3ccccc3C2)cc(OC(C)=O)c1OC(C)=O	5.3µM*	1%	·	·	·
O=S(=O)(c1ccc2ccccc2c1)N1CCOCC1	30%	-3%	0%	0%	·
O/C=c1\ccc2cccc3nc(C(F)(F)F)nc1c23	-27%	-25%	·	14µM*	·
CC1(C)CC(=O)C2=C(C1)c1c(ccc3ccccc13)NC2c1cc([N+](=O)[O-])cc([N+](=O)[O-])c1O (configuration not stated)	-5%	?	5%	22µM*	i
O=C1OC(c2ccc(Br)cc2)=N/C1=C\c1ccco1	18%	-6%	-5%	-2%	-4%
CCC(c1nnnn1Cc1ccco1)N(Cc1ccccc1OC)Cc1cc2cc(C)ccc2[nH]c1=O (configuration not stated)	-1%	-6%	2%	-2%	i
Cc1n[nH]c(C)c1CCc1nc2c3ccccc3nc(SCC(=O)Nc3ccc(F)cc3)n2n1	·	-9%	0%	-14%	·
CCc1ccc(-n2nc(CO)c(C(=O)NCCOC)n2)cc1	·	-1%	-7%	2%	·
O=C1OC2(c3ccccc31)c1cc(I)c(O)c(I)c1Oc1c2cc(I)c(O)c1I	27µM*	8.9µM*	29%	22µM*	28µM*
CN1CCN(c2ncncc2-c2cccnc2)CC1	1%	0.89µM*	·	-17%	2%
O=c1c2cc(N3CCOCC3)ccc2[nH]c(=S)n1Cc1ccc(Cl)cc1	2%	-20%	-2%	-9%	-4%
O=C(c1ccco1)N1CCN(C(=O)c2ccc(-c3ccc([N+](=O)[O-])cc3)o2)CC1	?	?	35µM*	·	·
COc1ccc(C(=O)c2cn(CC(=O)Nc3ccc4c(c3)OCCO4)c3ccc(OC)cc3c2=O)cc1	·	-4%	·	10µM*	·
CC(C)(C)C(=O)CN1C(=O)NC(c2ccccc2)(c2ccccc2)C1=O	7%	-2%	15%	-4%	·
O=C(CCc1ccccc1)NCCc1csc(-c2cccc(F)c2)n1	·	-2%	1%	2%	·
CCc1cc(CNC(=O)c2ccc(OC3CCN(CCc4ccccc4)CC3)cc2)on1	12µM*	-2%	14µM*	-6%	·
CC(=O)NCCNc1ncncc1-c1ccccc1C(F)(F)F	0%	-17%	32µM*	5%	-28%
CCn1cc(C(=O)O)c(=O)c2cc(F)c(N3CCN(C(=S)NC(=O)c4ccc(OC)cc4)CC3)cc21	36%	-9%	79µM*	3%	·
COC(=O)c1ccccc1	20%	·	3%	·	0%
COc1ccc(/C=C2\C(=O)NC(=S)N2C(=O)c2ccc(F)cc2)cc1	?	38%	20µM*	?	?
Clc1ccccc1COc1ccc(/C=N/n2cnnc2)cc1	18%	2%	79µM*	-14%	-11%
CCC(=O)NC(=S)NNC(=O)c1ccccc1[N+](=O)[O-]	1%	25µM*	6%	0%	-5%
Cn1cc(S(=O)(=O)N2CCOCC2)cc1C(=O)Nc1cccc(C#N)c1	·	-2%	4%	0%	·
CC1=CCC2C(=O)N(C(C)c3ccccc3)C(=O)C2C1 (configuration not stated)	9%	-7%	2%	0%	-14%
Cc1cccc(NC(=O)CNC(=O)Cn2ncc(Cl)c(Cl)c2=O)c1C	?	-25%	14µM*	·	·
